Screening results deposited in PubChem BioAssay by National Center for Advancing Translational Sciences (NCATS).
Compounds with a hit are over-represented: about 3.8% of the library has one in this group of screens.
KAT2A inh: GCN5L2 (KAT2A) acetyltransferase inhibition. Q92830. GCN5L2 HAT assay, ThioGlo1 CoA-SH fluorescence. Potency, µM (top dose mostly 58.9 µM), for the others: at the top dose activity change, negative = inhibition, actives largely listed as inhibitors. hit rate 0.21% among 390,000
Target sequence (Q92830 whole entry, looked up): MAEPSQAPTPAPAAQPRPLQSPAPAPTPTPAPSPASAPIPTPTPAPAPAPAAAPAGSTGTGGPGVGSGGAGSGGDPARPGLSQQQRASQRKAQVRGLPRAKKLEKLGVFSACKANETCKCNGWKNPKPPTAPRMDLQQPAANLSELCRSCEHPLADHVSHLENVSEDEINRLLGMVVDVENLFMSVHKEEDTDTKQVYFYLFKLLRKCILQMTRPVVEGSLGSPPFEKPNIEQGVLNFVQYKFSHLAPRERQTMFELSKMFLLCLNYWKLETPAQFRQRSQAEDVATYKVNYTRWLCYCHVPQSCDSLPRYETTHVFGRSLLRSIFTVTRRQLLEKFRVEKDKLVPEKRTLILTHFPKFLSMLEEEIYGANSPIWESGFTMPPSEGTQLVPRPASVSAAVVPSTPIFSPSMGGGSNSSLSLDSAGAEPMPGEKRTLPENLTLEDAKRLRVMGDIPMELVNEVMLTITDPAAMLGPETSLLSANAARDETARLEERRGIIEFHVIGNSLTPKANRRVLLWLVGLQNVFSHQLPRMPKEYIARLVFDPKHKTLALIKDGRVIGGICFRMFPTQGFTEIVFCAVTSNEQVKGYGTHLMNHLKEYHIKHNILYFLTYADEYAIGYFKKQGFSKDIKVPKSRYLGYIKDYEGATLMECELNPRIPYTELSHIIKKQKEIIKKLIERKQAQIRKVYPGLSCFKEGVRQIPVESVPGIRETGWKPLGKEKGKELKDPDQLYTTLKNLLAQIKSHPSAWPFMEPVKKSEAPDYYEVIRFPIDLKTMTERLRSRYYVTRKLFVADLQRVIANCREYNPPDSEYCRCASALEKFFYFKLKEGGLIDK
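Titration-based screen in which CoA formation is detected via maleimide probe ThioGlo1 (50uM) turning fluorescent on thiol reaction; substrates H3(1-25) 75uM and acetyl-CoA 70uM, GCN5L2 20nM, 20 min incubation at room temperature.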
TrxR1 inh: rat TrxR1 inhibition; O89049; recombinant rTrxR1, NADPH fluorescence consumption, selenite substrate; Potency, µM (doses to about 114 µM), for the others: top-dose activity change, negative = inhibition, actives largely listed as inhibitors; hit rate 1% among 390,000; also: nearly all actives have a fitted effect of over 65% in size
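Rat TrxR1 (90 nM in the dispensed reagent) was pre-reduced with 400 uM NADPH for 5 min at room temperature, then incubated with compound for 15 min. After 400 uM selenite was added, NADPH fluorescence (Ex 340/Em 450 nm) was followed for 8 min.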
GLS inhibitor: blocks human kidney-isoform glutaminase activity. Potency, µM (doses to about 45.5 µM), for the others: at the top dose activity change, negative = inhibition, hits mostly inhibitors. hit rate 0.21% among 410,000. GLS enzymatic activity, qHTS titration. O94925
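Enzyme dispensed in phosphate buffer (45 mM, pH 8.2, 0.02% Tween-20), compounds pinned in, then 1 mM L-glutamine solution and the glutamate oxidase–HRP–Amplex Red mix added; fluorescence read immediately and again after 30 min at room temperature.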
Sfp inh: blocks B. subtilis Sfp PPTase activity | Q9F4F7 | Biochemical Sfp PPTase activity, qHTS | Potency, µM, inactives show largest response in the series, negative = inhibition, actives largely listed as inhibitors | hit rate 3.5% among 310,000;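 also: the enzyme is Sfp with the accession as filed and its product quenches rhodamine fluorescence; 0% = enzyme reaction without inhibitor and -100% = no enzyme wells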
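Sfp 15 nM + cpd, 15 min RT; start w/ rhodamine-CoA 5 uM, BHQ-2-YbbR 12.5 uM (final); 50 mM Hepes pH 7.6, 10 mM MgCl2, 0.01% NP-40, 0.01% BSA; read 525/598 nm at 0 and 30 min.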
VDR inh: blocks the human vitamin D receptor. Potency, µM, for inactives: max response, negative = inhibition, actives largely listed as inhibitors. P11473. hit rate 0.93% among 400,000. VDR-SRC2-3 peptide fluorescence polarization, 2 h. AID 504847
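After 23 nl compound addition and a short centrifugation, plates sat for 2 hours at ambient temperature; polarization of fluorescence then indicated loss of VDR binding to peptide SRC2-3.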
TrxR1 substrate: is turned over as a substrate by rat TrxR1 | O89049 | Potency, µM (series often up to 114 µM), for the others: top-dose activity change, negative = substrate turnover | purified TrxR1 substrate turnover, NADPH consumption readout | hit rate 0.01% among 390,000; also: nearly all actives have a fitted effect of over 50% in size
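Rat TrxR1, dispensed at 90 nM, was prereduced with 400 uM NADPH (final) for 5 min at ~22 deg C, then incubated with compound 15 min before 400 uM selenite. A first-read NADPH fluorescence drop versus no-compound background flagged substrates.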
* = called active by the depositor; ? = inconclusive; · = no result given; ! = repeats disagree; [ ] = dose if it differs, or a comment. Calls follow the shape of the dose curve; as a rule, active = well fitted curve in the direction sought with a large enough effect; inconclusive = small, poorly fitted or top-dose-only effect, or another doubt; inactive = no such curve, though single readings can be large; an effect the other way counts as inactive or inconclusive. Unless noted, % is scaled to controls: 0 for no effect and ±100 for the full control effect; potency is read from the fitted curve at half-maximal effect.

SMILES | KAT2A inh | TrxR1 inh | GLS inhibitor | Sfp inh | VDR inh | TrxR1 substrate
Cc1cccc(C(=O)Nc2ccc(S(=O)(=O)N(Cc3ccccc3)c3ccccc3)cc2)c1 | -8% | 35% | -5% | · | 5% | 3%
O=C(Nc1nc(-c2ccccn2)cs1)C1COc2ccccc2O1 (stereo not drawn) | -4% | -1% | 12% | 18% | -2% | -3%
CCN(CC)c1ccc(NC2CC(=O)N(CCc3ccc(OC)cc3)C2=O)cc1 (stereo not drawn) | 16% | ? | ? | 32µM* | ? | 1%
CS(=O)(=O)Nc1ccc(-c2nc3ccccc3s2)cc1 | -12% | 79µM* | 7% | · | 8% | 582%
COc1ccc2c(c1)CCC1C2=NN(/C(C)=C\C(C)=O)C1c1ccc(F)cc1 (stereo not drawn) | 3% | ? | -4% | 45µM* | ? | -2%
Cc1snc2sc(C(=O)c3ccc(F)cc3)c(N)c12 | -7% | 12% | -1% | 40µM* | -8% | 1%
Cc1ccc(SCC(=O)Nc2cccc(C)c2)cc1 | -11% | 13% | -1% | 0% | -5% | -5%
Cc1nc(C)c(-c2ccc(SCc3cccc(F)c3)nn2)s1 | -7% | 0% | 0% | -21% | -2% | -6%
CC1=CC(=O)C(C(C)C)=C/C1=N\OC(=O)c1cccc2nc(C)oc12 | 24% | -21% | 9% | -2% | -15% | -12%
COc1ccc(CS(=O)(=O)/C(Cl)=C(/Cl)C(=O)Nc2ccc(OC)nc2)cc1 | -4% | ? | -4% | 1% | 40µM* | 7%[57.1 µM]
Cc1cccc(NC(=O)COc2ccc(/C=C\c3[nH]c(=O)[nH]c(=O)c3[N+](=O)[O-])cc2)c1 | -28% | -15%[57.1 µM] | 0% | 50µM* | ? | -5%[57.1 µM]
CCOC(=O)c1cc(C(C)(C)C)n(CCCN2CCOCC2)c1C | -6% | 19% | -4% | 0% | -1% | 6%
COc1cccc(-c2nc(CS(=O)(=O)CC(=O)NC3CCCc4ccccc43)c(C)o2)c1 (stereo not drawn) | -6% | 10µM* | 2% | 0% | -4% | 5%[57.1 µM]
Cc1ccc(C(=O)NN2C(=O)c3ccc(S(=O)(=O)c4ccc(C(=O)O)cc4)cc3C2=O)cc1 | -2% | 20%[57.1 µM] | -5% | 5% | 40µM* | 5%
Nc1ccccc1Sc1ccc(C(=O)c2ccccc2C(=O)O)cc1[N+](=O)[O-] | 20µM* | 30%[57.1 µM] | 2% | ? | -30% | 6%[57.1 µM]
CCC(C(=O)Nc1nc(C)c(C)s1)c1ccccc1 (stereo not drawn) | ? | 19%[57.1 µM] | 5% | 50µM* | 1% | -5%
CC(=O)Nc1cccc(NC(=S)Nc2cccc(Cl)c2Cl)c1 | 23% | 32µM* | 0% | 32µM* | -17% | 0%[57.1 µM]
Cn1nnc(NC(=S)NC(=O)c2cccc3ccccc23)n1 | -13% | ? | 0% | 35µM* | -6% | 0%
CC12CCC(C(=O)NCc3ccc(Cl)cc3)(OC1=O)C2(C)C (stereo not drawn) | -1% | 19% | -6% | -3% | -6% | 7%[57.1 µM]
CC1CCN(S(=O)(=O)N2CCCC(C(=O)NCc3ccc(F)cc3)C2)CC1 (stereo not drawn) | 1% | 20% | 11% | 5% | 79µM* | 6%
CCCN(Cc1ccc(N(CC)CC)cc1)CC1CC1 | -1% | 8% | 16% | 9% | 2% | 9%
O=C(NC1CCCCC1)N1CCSC1=Nc1ccccc1 | -9% | 30%[57.1 µM] | 8% | -8% | 5% | 10%[57.1 µM]
COc1ccc2nc(NNC(=O)c3cc(=O)c4ccccc4o3)sc2c1 | -23% | -1% | 19% | 13µM* | 32µM* | -4%
CCOC(=O)C1CCN(C(=S)Nc2ccc(S(N)(=O)=O)cc2)CC1 | 2% | ? | 13% | 45µM* | -23% | -14%
COc1ccc(-c2cc(C(=O)O)c3ccccc3n2)c(OC)c1 | -2% | 10%[57.1 µM] | 2% | 5% | 10% | 8%[57.1 µM]
SMILES | KAT2A inh | TrxR1 inh | GLS inhibitor | Sfp inh | VDR inh | TrxR1 substrate
COc1cc(/C=C2\S/C(=N/S(=O)(=O)Cc3ccccc3)NC2=O)c([N+](=O)[O-])cc1OC | -4% | -15% | 15% | -1% | -28% | -15%
S=C(Nc1ccccc1Cl)Nc1ccc(Cl)cc1Cl | ? | ? | 9% | 8% | -14% | -3%
COc1ccccc1NS(=O)(=O)c1cc(NC(=O)C2CCC2)ccc1N1CCCCC1 | -27% | -19% | -9% | 8.9µM* | ? | -9%
CCC(Sc1nc(=O)cc(N)n1-c1ccccc1)C(=O)Nc1cc(C)on1 (stereo not drawn) | 0% | 28% | -1% | 17% | -5% | 9%
COc1cc(C2CC(c3cccs3)=NN2C(=O)CCl)ccc1OC(F)F (stereo not drawn) | -6% | 7.9µM* | 0% | 3% | ? | 6%
COc1ccccc1N1C(=O)CC(Nc2ccc(N3CCOCC3)cc2)C1=O (stereo not drawn) | -7% | 7.9µM* | 27% | 79µM* | -5% | 6%[57.1 µM]
CC(C)(S)[C@@H](N)C(=O)O | -4% | 0% | 3% | 50µM* | ? | 2%
CCCCC(C)(C)[C@H](O)/C=C/[C@H]1[C@H](O)CC(=O)[C@@H]1C/C=C\CCCC(=O)O | -6% | · | · | 9% | ? | ·
c1cncc(-c2cncnc2-n2ccnc2)c1 | -4% | · | · | -18% | 15% | ·
COc1ccc(NC(=O)C2CCCN2C(=O)NCc2ccccc2)cc1 (stereo not drawn) | -15% | 16%[57.1 µM] | -7% | 23% | 71µM* | 5%[57.1 µM]
O=C(O)c1ccc(N/N=C/c2ccc(OC(=O)c3cccc(Cl)c3)cc2)cc1 | -4% | 29% | -1% | 40µM* | -13% | 0%
COc1ccc2c(c1)cc(CNc1ccc(OC)c(OC)c1)c(=O)n2CC(=O)Nc1ccc(F)cc1 | -20% | 0% | -7% | · | 9% | -12%
COc1ccc(-n2nc3cc(C)c(N)c(Br)c3n2)cc1 | -10% | 11%[57.1 µM] | -13% | 40µM* | -1% | 7%
O=C(NCCF)C1Nc2ccc(OC(F)(F)F)cc2C2C=CCC12 (stereo not drawn) | · | ? | -9% | · | -29% | 1%
Cc1nc(Cc2nnc(SCC(=O)N3CCN(c4ccc(F)cc4)CC3)o2)cs1 | 2% | 12% | 9% | · | -8% | 3%
Cc1nn(-c2ccccc2)c(C)c1C(=O)OCC(=O)NCc1ccco1 | 0% | 56µM* | -3% | ? | -25% | 4%
O=C(N/N=C\c1ccc(-c2ccccc2[N+](=O)[O-])o1)C1COc2ccccc2O1 (stereo not drawn) | 0% | -2% | 8% | 2% | -10% | -2%
COc1cc(/C=C2/C(=N)N3C(=NC2=O)SN=C3S(=O)(=O)C(C)C)ccc1OS(=O)(=O)c1ccccc1 | ? | · | · | 56µM* | · | ·
Cc1occc1C(=O)NCc1cccc(CNC(=O)c2ccoc2C)c1 | -10% | 8.9µM* | -30% | ? | -6% | -4%
COc1cccc(-c2nccc(NCc3cccs3)n2)c1 | -24% | · | · | 79µM* | ? | ·
